Records with an inconclusive call do not appear. Entries that show only a call come without a potency. Unmarked numbers belong to inactive results. Active and inactive are the calls of the source. Calls come from the whole dose curve; as a rule, active = well fitted curve in the direction sought with a large enough effect; inconclusive = small, poorly fitted or top-dose-only effect, or another doubt; inactive = no such curve, though single readings can be large; an effect the other way counts as inactive or inconclusive.
Assays:
[1] = target: Rap guanine nucleotide exchange factor 3 (Homo sapiens) (UniProt O95398); assay: Confirmatory qHTS for antagonist of cAMP-regulated guanine nucleotide exchange factor 3 (EPAC1) (AID 1645880); note: nearly all actives have a fitted effect of over 55% in size; note: potency is the fitted concentration of half-maximal effect
In short: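 Nucleotide exchange uses 100 nM EPAC1, 250 nM RAP1B-BODIPY-GDP and 50 uM GDP, with compounds in a concentration-titration series. After 5 min at room temperature, fluorescence (480 nm ex/540 nm em) is read every 5 min for 30 min. Data are normalized to control ATA and DMSO.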

[2] = target: Rap guanine nucleotide exchange factor 3 (Homo sapiens) (UniProt O95398); assay: Confirmatory qHTS for agonist of cAMP-regulated guanine nucleotide exchange factor 3 (EPAC1) (AID 1645881); note: nearly all actives have a fitted effect of over 75% in size; note: potency is the fitted concentration of half-maximal effect;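 for activation: EPAC1 catalysed release of BODIPY-GDP from Rap1B seen as fluorescence loss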
[3] = target: Rap guanine nucleotide exchange factor 4 (Homo sapiens) (UniProt Q8WZA2); assay: Confirmatory qHTS for agonist of cAMP-regulated guanine nucleotide exchange factor 4 (EPAC2) (AID 1645884);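 note: nucleotide exchange releases bodipy-GDP from Rap1 and this lowers its fluorescence; nearly all actives have a fitted effect of over 65% in size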; note: potency is the fitted concentration of half-maximal effect
[4] = target: Rap guanine nucleotide exchange factor 4 (Homo sapiens) (UniProt Q8WZA2); assay: Confirmatory qHTS for antagonist of cAMP-regulated guanine nucleotide exchange factor 4 (EPAC2) (AID 1645885); note: nearly all actives have a fitted effect of over 25% in size; note: potency is the fitted concentration of half-maximal effect
[5] = target: Rap guanine nucleotide exchange factor 3 (Homo sapiens) (UniProt O95398); assay: Counterscreen qHTS for antagonist of cAMP-regulated guanine nucleotide exchange factor 3 (EPAC1) (AID 1645888);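 note: fluorescence loss as bound BODIPY-GDP is released from Rap1B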
In short: (§1)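 Rap1B–BODIPY-GDP (250 nM) with 50 uM GDP; compounds pin-transferred to 9.74 nM–152 uM final (activator) or from 7.32 nM upwards (inhibitor). Fluorescence Ex/Em 480/540 nm read at 5 and 30 min, then after adding cAMP or buffer, at room temperature.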

[6] = target: Rap guanine nucleotide exchange factor 3 (Homo sapiens) (UniProt O95398); assay: Counterscreen qHTS for agonist of cAMP-regulated guanine nucleotide exchange factor 3 (EPAC1) (AID 1645889); note: nearly all actives have a fitted effect of over 40% in size; note: potency is the fitted concentration of half-maximal effect
In short: as §1

Chain of Rap guanine nucleotide exchange factor 4 (Homo sapiens) (Q8WZA2 whole entry, looked up): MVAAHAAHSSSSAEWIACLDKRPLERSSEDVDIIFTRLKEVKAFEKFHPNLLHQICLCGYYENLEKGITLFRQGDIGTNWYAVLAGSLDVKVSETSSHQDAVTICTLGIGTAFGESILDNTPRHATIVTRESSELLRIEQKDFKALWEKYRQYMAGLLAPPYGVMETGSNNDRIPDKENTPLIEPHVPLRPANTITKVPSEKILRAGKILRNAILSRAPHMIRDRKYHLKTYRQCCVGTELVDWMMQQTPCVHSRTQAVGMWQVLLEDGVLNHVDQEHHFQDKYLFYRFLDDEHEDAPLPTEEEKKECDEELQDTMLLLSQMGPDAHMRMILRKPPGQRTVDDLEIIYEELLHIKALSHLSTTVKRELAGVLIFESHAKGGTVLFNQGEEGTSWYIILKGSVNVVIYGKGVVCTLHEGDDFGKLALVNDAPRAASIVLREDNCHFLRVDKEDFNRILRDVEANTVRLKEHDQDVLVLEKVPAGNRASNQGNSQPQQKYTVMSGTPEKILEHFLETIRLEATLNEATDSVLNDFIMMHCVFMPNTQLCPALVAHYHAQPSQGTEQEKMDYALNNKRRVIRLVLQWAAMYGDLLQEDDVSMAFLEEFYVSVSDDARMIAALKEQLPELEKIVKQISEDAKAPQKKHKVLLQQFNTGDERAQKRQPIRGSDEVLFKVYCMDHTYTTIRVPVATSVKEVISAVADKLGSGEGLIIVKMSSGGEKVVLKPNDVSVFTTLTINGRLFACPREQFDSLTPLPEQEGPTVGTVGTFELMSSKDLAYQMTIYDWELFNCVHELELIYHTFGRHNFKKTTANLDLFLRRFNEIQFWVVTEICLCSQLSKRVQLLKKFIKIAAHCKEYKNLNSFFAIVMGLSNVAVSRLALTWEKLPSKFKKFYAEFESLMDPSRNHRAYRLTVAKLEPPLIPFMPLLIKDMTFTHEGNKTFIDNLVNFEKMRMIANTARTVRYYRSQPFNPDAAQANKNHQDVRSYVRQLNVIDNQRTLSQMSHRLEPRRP
Chain of Rap guanine nucleotide exchange factor 3 (Homo sapiens) (O95398 whole entry, looked up): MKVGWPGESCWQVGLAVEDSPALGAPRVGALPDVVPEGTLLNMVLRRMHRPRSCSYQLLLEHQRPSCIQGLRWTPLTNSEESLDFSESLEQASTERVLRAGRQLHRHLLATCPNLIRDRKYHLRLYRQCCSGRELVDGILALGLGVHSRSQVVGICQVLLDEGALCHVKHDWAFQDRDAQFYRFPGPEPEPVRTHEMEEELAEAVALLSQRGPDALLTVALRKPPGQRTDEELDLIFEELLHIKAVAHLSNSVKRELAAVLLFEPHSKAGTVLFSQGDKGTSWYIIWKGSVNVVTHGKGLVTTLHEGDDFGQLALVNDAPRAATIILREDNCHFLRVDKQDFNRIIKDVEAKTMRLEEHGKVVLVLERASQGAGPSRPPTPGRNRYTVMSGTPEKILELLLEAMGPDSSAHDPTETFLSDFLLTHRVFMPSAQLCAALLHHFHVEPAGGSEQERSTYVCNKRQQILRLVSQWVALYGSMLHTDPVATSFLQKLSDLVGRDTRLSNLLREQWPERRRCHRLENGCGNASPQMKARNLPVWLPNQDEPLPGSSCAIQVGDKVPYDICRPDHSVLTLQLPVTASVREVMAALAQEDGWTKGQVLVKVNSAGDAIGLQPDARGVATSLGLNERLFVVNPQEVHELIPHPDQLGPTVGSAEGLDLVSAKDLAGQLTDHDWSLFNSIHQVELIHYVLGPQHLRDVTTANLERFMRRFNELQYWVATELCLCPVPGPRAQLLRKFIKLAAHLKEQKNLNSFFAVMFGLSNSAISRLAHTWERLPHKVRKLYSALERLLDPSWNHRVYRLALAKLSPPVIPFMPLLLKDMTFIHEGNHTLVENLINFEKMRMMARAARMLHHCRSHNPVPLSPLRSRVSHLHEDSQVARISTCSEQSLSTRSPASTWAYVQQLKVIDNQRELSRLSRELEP

| SMILES | Potency [1] | Potency [2] | Potency [3] | Potency [4] | Potency [5] | Potency [6] | activation [3] | activity change, negative = inhibition [5] | activation [6] | outcome [4] |
| --- | --- | --- | --- | --- | --- | --- | --- | --- | --- | --- |
| O=C1/C(=C/c2ccc(F)cc2)SC(=S)N1NS(=O)(=O)c1ccccc1 | 16.9 µM (active) | inactive | inactive | inactive | inactive | inactive | – | – | – | – |
| CCN(CC)c1ccc2oc(=O)c(C)nc2c1 | inactive | 100 µM (active) | 100 µM (active) | 75.7 µM (active) | inactive | 39.8 µM (active) | – | – | – | – |
| Cc1ccc(C(CCN(Cc2ccccc2)C(=O)c2ccco2)c2ccco2)cc1 (configuration not stated) | 37.9 µM (active) | inactive | inactive | 53.6 µM (active) | inactive | inactive | – | – | – | – |
| O=c1c2sccc2nc(SCc2cc(=O)n3cc(Cl)ccc3n2)n1Cc1ccccn1 | inactive | inactive | inactive | inactive | inactive | inactive | – | – | – | – |
| O=C1NC(=Nc2ccccc2Cl)S/C1=C\c1cccc([N+](=O)[O-])c1O | 21.3 µM (active) | inactive | inactive | inactive | inactive | inactive | – | – | – | – |
| C=CC[C@@H](CC(=O)NCCO)C(=O)N[C@@H](C)COC(=O)[C@H](CC=C)CC(=O)OC(C)(C)C | inactive | inactive | – | inactive | – | – | -2.5% [at 17.1 µM, percent relative to cAMP agonist control] | 2.15% [at 30.8 µM] | -7.04% [at 30.8 µM] | – |
| COc1cc2ccccc2cc1C(=O)N1CCc2ccccc21 | inactive | inactive | inactive | 7.57 µM (active) | inactive | inactive | – | – | – | – |
| COc1ccccc1Cc1nc2ccccc2nc1SCC(=O)Nc1ccccc1C(F)(F)F | inactive | inactive | inactive | – | inactive | inactive | – | – | – | inactive [at 12.7 µM] |
| Cc1ccc(-n2nc3ccc(NC(=O)/C=C/c4ccco4)cc3n2)cc1 | 39.8 µM (active) | inactive | – | inactive | – | – | 5.31% [at 17.1 µM, percent relative to cAMP agonist control] | 8.52% [at 30.8 µM] | 13.9% [at 30.8 µM] | – |
| COc1cc(CCc2ccccc2)c(C(=O)O)c(O)c1CC=C(C)C | 42.6 µM (active) | inactive | inactive | inactive | inactive | inactive | – | – | – | – |
| COC(=O)C1=C(C)N(Cc2ccco2)C(=O)/C1=C\c1ccc(N(C)C)cc1 | inactive | inactive | inactive | inactive | inactive | inactive | – | – | – | – |
| Cc1[nH]c2ccccc2c1C(=O)C(C)OC(=O)c1ccc(Cl)nc1 (configuration not stated) | inactive | inactive | – | inactive | – | – | 9.38% [at 17.1 µM, percent relative to cAMP agonist control] | -3.94% [at 30.8 µM] | 19.4% [at 30.8 µM] | – |
| CCC(C)Sc1c(C(C)C)cnc2c1c(=O)n(C)c(=O)n2C (configuration not stated) | inactive | inactive | inactive | inactive | inactive | inactive | – | – | – | – |
| CCCCOC(=O)CSc1nnc(-c2ccc(Cl)cc2Cl)o1 | inactive | inactive | – | inactive | – | – | 5.42% [at 17.1 µM, percent relative to cAMP agonist control] | -4.49% [at 30.8 µM] | 14.1% [at 30.8 µM] | – |
| Cn1c(=O)cc(N2CCN(C(=O)c3ccco3)CC2)[nH]c1=O | inactive | inactive | inactive | inactive | inactive | inactive | – | – | – | – |
| NN=C1c2ccccc2C(=O)C1C(=O)C(c1ccccc1)c1ccccc1 (configuration not stated) | 42.6 µM (active) | inactive | inactive | inactive | inactive | inactive | – | – | – | – |
| Cc1cc(/C=N/NC(N)=S)c(O)c(/C=N/NC(N)=S)c1 | inactive | 44.7 µM (active) | 50.1 µM (active) | inactive | inactive | 6.31 µM (active) | – | – | – | – |
| Nc1nnc(-c2cccc(F)c2)s1 | inactive | inactive | inactive | inactive | inactive | inactive | – | – | – | – |
| Cc1ccn2cc(CNC(=O)c3cccs3)nc2c1 | inactive | inactive | inactive | inactive | inactive | inactive | – | – | – | – |
| CCN1C(=O)/C(=C/C=C2/SCCN2C)SC1=S | inactive | 79.4 µM (active) | – | inactive | – | 11.2 µM (active) | 20% [at 17.1 µM, percent relative to cAMP agonist control] | 0.532% [at 30.8 µM] | – | – |
| O=C(COC(=O)c1c2c(nc3ccccc13)/C(=C/c1ccco1)CC2)NC1CCCC1 | 30.1 µM (active) | inactive | inactive | inactive | inactive | inactive | – | – | – | – |
| O=C(NCCCn1ccnc1)c1cc(-c2cccnc2)nc2ccc(Br)cc12 | inactive | inactive | inactive | inactive | inactive | inactive | – | – | – | – |

Source: PubChem BioAssay (NCATS)
